# Source: PubChem (National Center for Advancing Translational Sciences (NCATS))
# Marburg entry = Marburg virus entry inhibition | Marburg virus pseudotype entry/binding inhibition, cell-based | Potency, µM (doses to about 49.2 µM), for the others: at the highest dose activity change, negative = inhibition, actives largely listed as inhibitors | hit rate 6.5% among 18,000
# LASV entry inh = Lassa virus entry inhibition. Lassa virus pseudotyped entry inhibition, cell-based qHTS. Potency, µM (highest dose often 49.2 µM), without a hit: at the top dose activity change, negative = inhibition, actives largely listed as inhibitors. hit rate 4.1% among 18,000. AID 720533
# The depositor's hits bear a star; ? = inconclusive; . = no result given; + = active, no number; ! = a repeat was not active; [ ] = another dose, or the depositor's remark. Most compounds without a hit are left out; they make up all but 8% or so of the library. Calls follow the shape of the full dose curve; tested in HEK293 cells. % is scaled to controls: 0 for no effect and ±100 for the full control effect; potency is read from the fitted curve at half-maximal effect.
SMILES,Marburg entry,LASV entry inh
CCCCCCN1C[C@@H](n2cc(C3CC3)nn2)[C@H](O)C[C@H]1c1ccc(C)cc1,-33%,.
CCN(CC)CCOc1ccc(Cc2ccccc2)cc1,10µM*,7%
CN1CCN(c2cc3c(cc2F)c(=O)c(C(=O)O)cn3-c2ccc(F)cc2)CC1,8%,13%
CCn1c(-c2nonc2N)nc2ccccc21,?,19%
COC(=O)c1ccc(CN2C(=O)[C@]3(OCCC=C[C@@H]3C)c3c(Br)cccc32)cc1,-7%[8.59 µM],1%[8.59 µM]
CC1C(=O)C(Cc2cn(CCC3OCCO3)nn2)CCS(=O)(=O)N1Cc1ccc(-c2ccc(Cl)nc2)cc1 (centres undefined),96%,14%
Oc1cc(O)c2c(c1)O[C@H](c1ccc(O)c(O)c1)[C@@H](O)C2,9%,-8%
COc1cc2ncnc(Nc3cccc(Br)c3)c2cc1OC,3%,-20%
O=C1C[C@@H](c2ccc(O)c(O)c2)Oc2c1ccc(O[C@@H]1O[C@H](CO)[C@@H](O)[C@H](O)[C@H]1O)c2O,?,-1%
Cc1cnc(C)c(-c2ccc(F)c3c2OC(CNC(=O)/C=C/c2cccs2)C3)n1 (centres undefined),-27%,?
CC(C)=CCCC1(C)C=Cc2c(O)c3c(c(CC=C(C)C)c2O1)OC12C(=CC4CC1C(C)(C)OC2(C/C=C(/C)C(=O)O)C4O)C3=O (centres undefined),3.5µM*,4.5µM*
CN(C)CCOc1ccc(-c2nc(-c3ccc4c(c3)CCC4=NO)c(-c3ccncc3)[nH]2)cc1,?,-95%
CN1[C@@H]2CC[C@H]1CC(OC(=O)C(O)c1ccccc1)C2 (some centres undefined),12%,-4%
c1ccc(C2(c3ccccc3)CC2C2=NCCN2)cc1 (centres undefined),2%,2%
CCN1C(=NCCc2c[nH]c3ccccc23)NC(c2ccccc2)C(C(=O)OC)=C1C (centres undefined),?,8%[8.59 µM]
CC(COc1ccccc1)N(CCCl)Cc1ccccc1 (centres undefined),0%,28µM*!
CN(C)c1cc2c(Nc3ccc4nc(Cc5ccccc5)[nH]c4c3)ncnc2cn1,91%,57%
CC1(C)[C@H](C=C(Cl)Cl)[C@H]1C(=O)OCc1c(F)c(F)cc(F)c1F,8%,-7%
COC(=O)[C@@H]1CC[C@H](C)[C@@H](c2ccc(C)cc2)N1C(=O)c1ccc(C=NO[C@@H](C)c2cn([C@H](CO)Cc3ccccc3)nn2)cc1,5%[8.59 µM],.
O=C1c2c(O)ccc(O)c2C(=O)c2c(NCCNCCO)ccc(NCCNCCO)c21,0.1µM*,0.32µM*
NC(N)=NCCNS(=O)(=O)c1cccc2cnccc12,5%,15%
COc1cc2ncn(-c3cc(OCCc4ccccc4)c(C(N)=O)s3)c2cc1OC,?,7.9µM*
O=C1c2ccccc2C(=O)c2c(O)ccc(O)c21,-2%,2%
CCCCCCCCCCCCCCCC[N+](C)(C)C,8.9µM*!,?
COc1ccc(CCN(C)Cc2cc(-c3cncnc3)ccc2O)cc1OC,-13%,-10%
SMILES,Marburg entry,LASV entry inh
COc1ccc(S(=O)(=O)N(CCO)c2ccccc2CN(C)C/C=C/c2ccc(Cl)cc2)cc1,8.9µM*,?
C[C@H]1N[S+](=O)([O-])c2cc(Cl)ccc2O[C@H]1c1ccccc1,23%,29%
Oc1ccc([C@H]2CNCc3c2ccc(O)c3O)cc1O,6.3µM*,-21%
CC[C@H]1OC(=O)[C@H](C)[C@@H](O[C@H]2C[C@@](C)(OC)[C@@H](O)[C@H](C)O2)[C@H](C)[C@@H](O[C@@H]2O[C@H](C)C[C@H](N(C)C)[C@H]2O)[C@](C)(O)C[C@@H](C)CN(C)[C@H](C)[C@@H](O)[C@]1(C)O,2.8µM*,?
OC[C@@H](O)COc1cccc2ccccc12,-8%,-4%
Cc1ccc2[nH]nc(C(=O)N3CCOc4ccc(CN5CCc6sccc6C5)cc4C3)c2c1,?,18%
C=CCN(C)C1=NC(c2ccccc2)C(C(=O)OC)=C(C)N1CCOC (centres undefined),4%[8.59 µM],-2%[8.59 µM]
CC(=O)O[C@H]1C2[C@@H](OC(=O)Cc3ccccc3)[C@@H](C)C[C@]2(OC(C)=O)C(=O)/C(C)=C/[C@@H]2[C@H](CC[C@@]13CO3)C2(C)C (some centres undefined),?,-28%
Cc1ccccc1CN1[C@@H](C)[C@@H](c2ccccc2)Oc2c(Cl)cccc2S1(=O)=O,11%,13%
CC(=O)Oc1cc2c(c(C)c1OC(C)=O)CC=C1[C@]3(C)CC[C@]4(C)CC[C@@](C)(C(=O)O)CC4[C@]3(C)CC[C@]12C (some centres undefined),11µM*,20µM*
CCN1C(=O)NC(c2cccc(C(F)(F)F)c2)C(C(=O)OC)=C1C (centres undefined),23%[8.59 µM],-4%[8.59 µM]
Oc1cc2c(cc1O)C1c3ccc(O)c(O)c3OCC1(O)C2 (centres undefined),4µM*,?
CCN(CC)CCOc1ccc2nc(N(C)C)sc2c1,-3%,12%
COc1cc(-c2coc3cc(OC)c(OC)c(OC)c3c2=O)cc(OC)c1OC,2%,-11%
COC[C@H]1O[C@@H](c2c(OC)cc(OC)cc2OC)[C@H](OC)[C@@H](OC)[C@H]1OC,-10%[8.59 µM],3%[8.59 µM]
COC1=CC2C(=O)C(C1=O)[C@H](c1ccccc1)[C@H]2C (some centres undefined),-3%[8.59 µM],1%[8.59 µM]
C[C@H]1[C@H](O)[C@@H](N=[N+]=[N-])CCO[C@H]1c1ccccc1,-12%[8.59 µM],-6%[8.59 µM]
C=CC[C@@H]1C=C[C@@H](OC(=O)OCC)[C@@H](COC(=O)OCC)O1,17%[8.59 µM],-9%[8.59 µM]
c1ccc2c(c1)[nH]c1cnccc12,12%,16%
NC(=NCCCCCCN=C(N)/N=C(\N)Nc1ccc(Cl)cc1)/N=C(\N)Nc1ccc(Cl)cc1,?,10µM*!
CC1CCC2C(C)C(=O)OC3O[C@]4(C)CCC1[C@@]32OO4 (some centres undefined),-26%,-23%
O=C1[C@H]2[C@@H]3[C@@H](O)[C@H](O)CC(=NOCc4ccccc4)[C@H]3CC[C@H]2C(=O)N1C1CCCCC1,-25%[8.59 µM],1%[8.59 µM]
COC(=O)[C@@]1(C)CCC[C@@]2(C)c3ccc(O)c(C(C)C)c3CCC21 (some centres undefined),13µM*,11µM*
COC(=O)N[C@H](CC(C)=O)c1ccc(F)cc1,36%[8.59 µM],1%[8.59 µM]
COc1ccc(-c2nn3ncccc3c2-c2ccnc(Nc3cccc(C(F)(F)F)c3)n2)cc1,13µM*,?
SMILES,Marburg entry,LASV entry inh
CNCCCCOc1ccccc1Cc1ccccc1,7.1µM*,?
COc1cccc([C@@H]2Oc3ccc(Br)cc3C[C@@H]2OC(=O)N[S+](=O)([O-])c2ccc(C)cc2)c1,-4%[8.59 µM],3%[8.59 µM]
CC(CCN1CCCc2nc(C)c(C)cc21)=NO[C@@H](C)CN1CCCCc2nc(C)c(C)cc21,-28%[8.59 µM],4%[8.59 µM]
c1ccc(C2NCCc3c2[nH]c2ccccc32)cc1 (centres undefined),23%[8.59 µM],14%[8.59 µM]
COc1cccc([C@H]2NC(=O)C[C@@H]3C[C@@H](C)[C@@H](c4cccc(OC)c4)N3C(=O)C=CC[C@@H]2C)c1,8%[8.59 µM],44%[8.59 µM]
Cc1cccc(CN2CCN([C@@H]3C[S+](=O)([O-])N[C@@H]3COCc3ccccc3)CC2)c1,-18%,-10%
CC1CCC2C(C)C(=O)OC3OC4(C)CCC1C32OO4 (centres undefined),-7%,?
CCCCCCCCCC(=O)O,2%,-5%
CC(=O)OC[C@]12C[C@H](OC(=O)CC(C)C)C(C)=C[C@H]1O[C@H]1[C@H](O)[C@@H](OC(C)=O)[C@@]2(C)[C@]12CO2,8.9µM*,0.18µM*
CC(C)C[C@H]1C(=O)N2CCC[C@H]2[C@]2(O)O[C@](NC(=O)[C@@H]3C=C4c5cccc6[nH]c(Br)c(c56)C[C@H]4N(C)C3)(C(C)C)C(=O)N12,?,25µM*!
C[C@@H]1CC[C@H]2[C@@H](C)C(=O)O[C@@H]3O[C@@]4(C)CC[C@@H]1[C@]32OO4,1.8µM*,2.2µM*
CC(=O)O[C@H]1C[C@@H]2CC[C@@H]3[C@H](CC[C@@]4(C)[C@H]3C[C@H]([N+]3(C)CCCCC3)[C@@H]4OC(C)=O)[C@@]2(C)C[C@@H]1N1CCCCC1,26%,2%
COC[C@@H](O)[C@H]1OCc2cccc(OC)c2[C@H]1C=Cc1ccccc1,8%[8.59 µM],-19%[8.59 µM]
